The list is not random: actives were taken first. Their share in the collection is about 2.4%.
POLI inh: DNA polymerase iota (human) inhibition; Pol iota fluorescent replication assay, 10 min; hit rate 1% among 390,000; Q9UNA4; Potency, µM (doses to about 115 µM), hits mostly inhibitors
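Pol iota at 10 nM preincubated 15 min with compounds at room temperature; reaction started with fluorescent substrate, 50 nM final. Fluorescence read kinetically at 0 and 10 min; buffer-only wells as negative control.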
WRN helicase inh: blocks human WRN helicase | WRN helicase unwinding, fluorescent forked duplex, kinetic | hit rate 0.46% among 360,000 | Q14191 | Potency, µM (top dose mostly 114 µM), most hits filed as inhibitors; further: nearly all actives have a fitted effect of over 55% in size
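Kinetic red-fluorescence monitoring (525/598 nm) tracks WRN helicase activity after 100 nM fluorophore-quencher forked duplex and 2 mM ATP are added to 20 nM enzyme pretreated 15 min at room temperature with compound.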
Pol eta inh: inhibitors of human DNA polymerase eta; recombinant Pol eta, fluorescent DNA replication assay; Potency, µM (titrated, usually from 114 µM), most hits filed as inhibitors; Q9Y253; AID 588591; hit rate 1.2% among 390,000
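Pol eta at 10 nM preincubated with compounds 15 min at room temperature; reaction started with fluorescent substrate (50 nM final) and read kinetically at 0 and 10 min.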
POLB inh: inhibitors of human DNA polymerase beta; P06746; Pol beta primer extension/strand displacement, fluorescence kinetic; hit rate 1.3% among 340,000; AID 485314; Potency, µM (titrated, usually from 114 µM), hits mostly inhibitors
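Human Pol beta at 10 nM; strand-displacement substrate 50 nM final. Compound exposure 15 min at room temperature before start, reaction 10 min at room temperature.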
FEN1 inhibitor: human FEN1 inhibition. P39748. Recombinant FEN1 flap cleavage, fluorescence, 15 min. Potency, µM (highest dose often 114 µM), actives largely listed as inhibitors. hit rate 0.35% among 390,000. AID 588795; further: nearly all actives have a fitted effect of over 65% in size
Target sequence (P39748 whole entry, looked up): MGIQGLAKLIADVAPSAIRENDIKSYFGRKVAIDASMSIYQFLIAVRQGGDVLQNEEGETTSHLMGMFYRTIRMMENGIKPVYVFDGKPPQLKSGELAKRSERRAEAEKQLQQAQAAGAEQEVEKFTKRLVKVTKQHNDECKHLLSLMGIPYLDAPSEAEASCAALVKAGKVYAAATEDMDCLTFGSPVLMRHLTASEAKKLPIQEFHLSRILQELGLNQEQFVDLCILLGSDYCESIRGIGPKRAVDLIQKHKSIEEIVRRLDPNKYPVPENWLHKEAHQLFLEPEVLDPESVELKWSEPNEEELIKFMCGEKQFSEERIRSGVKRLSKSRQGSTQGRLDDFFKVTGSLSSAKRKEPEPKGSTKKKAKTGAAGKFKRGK
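Compounds are tested as a concentration series against 10 nM FEN1; after a 15 min room-temperature preincubation, 50 nM substrate starts cleavage, with plate reads at 0 and 15 min. Normalized responses are fitted by a Hill equation.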
POLK inh: DNA polymerase kappa (human) inhibition | hit rate 0.53% among 400,000 | Potency, µM (series often up to 107 µM), hits mostly inhibitors | AID 588579 | purified Pol kappa, fluorescent DNA synthesis assay, 10 min | Q9UBT6
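Fluorescent qHTS in 1536-well format: enzyme (10 nM) and compound sat 15 min at room temperature before 50 nM substrate (final) was added. Signal taken at 0 and 10 min; no-enzyme buffer wells were negative controls.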
Hits are given with their value; n = inactive; u = inconclusive; x = no result given; [ ] = another dose, or the depositor's remark. The call rests on the fitted dose curve; in most records, active means well fitted curve in the direction sought with a large enough effect; inconclusive means small, poorly fitted or top-dose-only effect, or another doubt; inactive means no such curve, though single readings can be large; an effect the other way counts as inactive or inconclusive.

SMILES	POLI inh	WRN helicase inh	Pol eta inh	POLB inh	FEN1 inhibitor	POLK inh
Cc1nc2ccn(Cc3cccs3)c(=O)c2cc1C(=O)N1CCN(c2ccccc2)CC1	n	x	n	n	n	n
COC(=O)CC1=NN(c2ccccc2)C(=O)/C1=C\c1ccc(OC)cc1	n	50.1µM	n	n	n	n
Cc1ccc(NC(=O)c2nc(S(C)(=O)=O)ncc2N(Cc2ccccc2)Cc2ccco2)c(C)c1	n	x	n	u	n	n
CCOc1ccc2nc3ccc4[nH]onc4c3c2c1	n	n	n	x	n	n
Clc1ccc(CNc2ncnc3nc[nH]c23)cc1	n	x	x	x	n	n
Cc1cc(C)c2nc(-c3ccccn3)cc(C(=O)Nn3cnnc3)c2c1	n	n	n	n	n	n
Oc1cc2c(c(Cl)c1O)CCNCC2c1ccccc1 (stereo not given)	31.6µM	n[11.6 µM]	u	u	n	n
N=C(N)SCc1cccc2c(=O)cc(-c3ccccc3)oc12	n	x	x	x	50.1µM	n
O=C(O)CCC(=O)N1CCc2cc(S(=O)(=O)N3CCN(c4ccc(F)cc4)CC3)ccc21	u	n	n	22.4µM	n	n
Cc1c(C(=O)NN2CCCCC2)nn(-c2ccc(Cl)cc2Cl)c1-c1ccc(Cl)cc1	x	x	x	x	x	n
O=C(O)CSc1cc(C(=O)c2cc(F)ccc2O)cn2c(=O)c3c(-c4ccccc4)csc3nc12	u	n	22µM	u	u	u
COc1cccc2c1C(=O)c1c(O)c3c(c(O)c1C2=O)C[C@@](O)(C(=O)CO)C[C@@H]3OC1C[C@@H](N)[C@H](O)[C@H](C)O1 (stereo not given in full)	x	x	x	x	x	17.8µM
Cc1cc(OCC(=O)Nc2ccc(CN3CCOCC3)cc2)c2c(C)cc(=O)oc2c1	50.1µM	n	n	n	n	n
CCc1nnc(N/N=C/c2cccs2)n1N	22µM	n[11.6 µM]	n	n	n	n
CC(/C=N/NC(=O)Cc1cccn1C)=C\c1ccco1	45µM	n	u	u	n	u
O=C(Cc1ccc(S(=O)(=O)N2CCOCC2)s1)NCC(=O)Nc1ccccc1Br	n	n	n	x	n	n
O=C(O)c1cc(S(=O)(=O)Nc2ccc3oc(=O)sc3c2)ccc1O	u	28µM	14µM	50µM	n	u
COCCN(CC(=O)Nc1cccc(C)c1C)C(=O)c1cc2c(s1)CCC2	89µM	n[11.6 µM]	u	x	n	u
c1ccc(Nc2cc(-c3ccoc3)ncn2)cc1	x	x	x	x	x	n
CC1(C)CC(=O)C(C(C2=C(O)CC(C)(C)CC2=O)c2ccc([N+](=O)[O-])cc2)C(=O)C1 (stereo not given)	n	n	n	n	n	n
CCn1cnc2cc(NCc3ccc(OC)cc3)ccc21	n	n	n	n	n	n
O=C1/C(=C\c2cc(Br)cc(Br)c2O)SC(=S)N1Cc1ccccc1	3.16µM	39.8µM	79.4µM	35.5µM	u	n
O=C(CSc1ccc(Cl)cc1)Nc1cccc(-c2nc3ccccc3[nH]2)c1	u	n	u	n	n	n
COC1=CC(=Cc2c(N)n3nc(CC(=O)N4CCCCC4)sc3nc2=O)C=C(OC)C1=O	u	n[11.6 µM]	56µM	n	n	u
O=C(C[n+]1cccc(Cl)c1)c1ccc(F)cc1	n	x	x	x	n	n
SMILES	POLI inh	WRN helicase inh	Pol eta inh	POLB inh	FEN1 inhibitor	POLK inh
O=C(N/N=C/c1ccccc1C(=O)O)c1ccc(COc2cccc3cccnc23)cc1	u	n[11.6 µM]	39.8µM	u	n	u
CCn1c(C(=O)N2CCCC(C(=O)N3CCN(c4ccccc4)CC3)C2)cc2sccc21 (stereo not given)	n	x	n	n	n	n
Cc1[nH]c2ccccc2c1N=Nc1ccccc1C(=O)O	u	u	35.5µM	31.6µM	u	u
CCC1CCCCN1C(=O)Cn1nc([N+](=O)[O-])c(Cl)c1C (stereo not given)	89µM	n	89µM	n	n	u
Cc1ccc(C(=O)NCc2ccco2)c(C)c1	n	n	n	n	n	n
O=C(OCc1cc(=O)n2nc(-c3cccs3)sc2n1)c1ccc(Cl)cc1	u	x	u	32µM	n	n
Cc1nc(-c2ccc(C(=O)Nc3cccc(Br)c3)cc2)cs1	u	n	n	31.6µM	n	n
N#Cc1ccc(CN2CC3(CCN(C(=O)c4cc(C(F)(F)F)cc(C(F)(F)F)c4)CC3)C2)cc1	x	x	x	x	x	n
CCN(CC)c1ccc(/C=C/C2=C3C=CC=CC3NC=C2)cc1 (stereo not given)	1.26µM	x	x	x	15.8µM	n
CC(=O)N1CCc2cc(S(=O)(=O)NC(C(=O)NC3CCCc4ccccc43)C(C)C)ccc21 (stereo not given)	n	n	n	32µM	n	n
O=C(COc1ccc(Cl)cc1)OCC(=O)N1CCCCCC1	n	n	n	35.5µM	n	n
COc1ccccc1NC(=O)Cn1cncc1-c1ccc([N+](=O)[O-])cc1	u	n	n	n	n	n
CCOc1ccc(N2CC(NC(=O)C3CCCCC3)CC2=O)cc1 (stereo not given)	n	x	n	n	n	n
COc1cc(N)c2ncccc2c1SC	x	n	n	x	x	x
CCC(=O)Nc1nnc(Sc2ccc(N(C)C)cc2)s1	u	n	n	50.1µM	n	n
CCOC(=O)c1sc(Nc2nc3cc4c(cc3s2)OCO4)cc1C	n	n	u	35µM	n	n
COc1ccccc1CNC(=O)c1ccc(CSc2nc3ccncc3n2Cc2cccc(F)c2)cc1	n	x	n	n	n	n
CCCCC1=CC2=C(c3ccco3)C(=O)C(C)(OC(=O)c3ccc(OC)cc3)C(=O)C2=CN1Cc1ccccc1 (stereo not given)	u	n	50µM	45µM	n	n
CN1CCN(c2ncc3nc(-c4cccc(C#N)c4)c(=O)n(CCC#N)c3n2)CC1	x	x	x	x	x	n
CC(C)c1ccc(NC(=O)CSc2nc(=O)n(Cc3ccccn3)c3c2CCC3)cc1	n	x	n	n	n	n
CN(C(=S)NC(=O)c1ccc(F)cc1)C1CCCCC1	n	n	n	n	n	n
CCc1ccc(-c2csc(NC(=O)C3CC(=O)N(c4ccc5c(c4)OCCO5)C3)n2)cc1 (stereo not given)	89.1µM	n	n	u	u	n
COc1ccc2[nH]c3nc(SCC(=O)Nc4cccc(NC(C)=O)c4)nnc3c2c1	u	n[11.6 µM]	n	35µM	n	n
CCOc1ccc(N=Nc2c(=O)[nH]n3c(=O)c4c([nH]c23)CCCC4)cc1	n	n	n	50µM	n	n
COc1cc2cccc(OC)c(=O)c2c(O)c1OC	n	n	n	n	n	n
Cc1ccc(CNC(=O)c2ccc(Cn3nc(C)c(Cl)c3C)o2)cc1	u	n	u	50µM	n	n
COc1cc(/C=N/NC(=O)c2cc(-c3ccc4c(c3)OCO4)n[nH]2)ccc1O	u	n[11.6 µM]	u	8.9µM	n	79µM

Screens (PubChem BioAssay)
